This is an account of results in PubChem BioAssay.

Each structure is given as a SMILES string. Activity calls are given as the source filed them. Unless noted, the rule behind the calls is not given here.

Experiment [1] in a line: HepG2 liver cancer cell viability effects, profiling panel, resazurin fluorescence, 24 h, PK04 Diversity Set (AID 1172). Note: test concentration not given here. The note with it: higher = more signal. Background: Alamar Blue is a resazurin reagent that responds to reducing activity.
Experiment [2] can be described thus: basal S. cerevisiae growth modulation, no modifier, primary screen, OD600, strain BY4716, 24 h, basal condition (AID 1173). The note with it: OD600, 24 h, higher = more signal, called active from +8 up or from −8 down.
The nature of experiment [3]: MM1S myeloma cell viability, profiling panel, resazurin fluorescence, basal, 24 h, PK04 Diversity Set (AID 1174).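 Note: MM1S multiple myeloma cell line; test concentration not given here.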 The note with it: higher = more signal, called active from +8 up or from −8 down.
In experiment [4] the target is Dihydroorotate dehydrogenase (quinone), mitochondrial (Plasmodium falciparum (isolate 3D7)) (UniProt Q08210). Put plainly: PfDHODH enzyme inhibitors, primary screen, biochemical, C-terminal His tag, absorbance 600 nm (AID 1175).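 Note: recombinant parasite enzyme with a five histidine tag at its C terminus; test concentration not given here.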 The note with it: DCIP absorbance 600 nm, higher = more signal, called active from +8 up or from −8 down.
Dihydroorotate dehydrogenase (quinone), mitochondrial (Plasmodium falciparum (isolate 3D7)), sequence (Q08210 whole entry, looked up): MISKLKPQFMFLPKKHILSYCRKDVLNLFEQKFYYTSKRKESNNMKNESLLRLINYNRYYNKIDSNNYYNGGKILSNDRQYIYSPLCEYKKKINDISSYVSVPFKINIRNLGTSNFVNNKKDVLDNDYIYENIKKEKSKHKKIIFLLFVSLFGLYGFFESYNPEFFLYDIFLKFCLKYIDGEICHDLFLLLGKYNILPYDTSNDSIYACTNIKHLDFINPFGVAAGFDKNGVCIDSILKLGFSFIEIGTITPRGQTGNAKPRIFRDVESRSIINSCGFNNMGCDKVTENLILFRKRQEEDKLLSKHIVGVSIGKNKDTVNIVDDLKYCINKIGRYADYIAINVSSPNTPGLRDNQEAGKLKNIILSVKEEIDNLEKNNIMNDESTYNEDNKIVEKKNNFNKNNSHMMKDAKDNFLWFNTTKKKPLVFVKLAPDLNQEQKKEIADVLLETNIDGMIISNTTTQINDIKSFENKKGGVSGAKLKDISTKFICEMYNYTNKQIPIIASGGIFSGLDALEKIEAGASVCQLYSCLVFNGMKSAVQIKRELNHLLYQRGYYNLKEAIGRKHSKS
Experiment [5] is described as follows: P. aeruginosa biofilm formation inhibitors, primary screen, strain PAO1, LB-PBS medium, absorbance 600 nm (AID 1176). Note: test concentration not given here. The conditions noted are these: P. aeruginosa PAO1 growth/biofilm, A600, 12 h; higher = more signal.
A short description of experiment [6]: S. cerevisiae RM11-1a growth modifiers, primary screen, strain RM11-1a, OD600, basal, 24 h (AID 1177).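 Note: cultures grown under basal conditions with no added stressor; test concentration not given here.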 The note with it: OD600, 24 h, higher = more signal, called active from +8 up or from −8 down.
A short description of experiment [7]: E. coli acrAB mutant growth effects, primary screen, E. coli filamentation inducers, strain DRC39, OD650, 24 h (AID 1178).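 Note: growth measured as culture turbidity by optical density at 650 nm; test concentration not given here.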 The conditions noted are these: higher = more signal, called active from +8 up or from −8 down.
Experiment [8] can be described thus: E. coli acrAB mutant growth effects, primary screen, E. coli filamentation inducers, strain DRC39, OD650, 48 h (AID 1179).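 Note: screen aims at cell division blockers that make cells filament.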 The conditions noted are these: E. coli DRC39 delta-acrAB growth, higher = more signal, called active from +8 up or from −8 down.
A short description of experiment [9]: RPMI8226 myeloma cell viability, profiling panel, resazurin fluorescence, basal, 24 h, PK04 Diversity Set (AID 1180).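 Note: RPMI8826 multiple myeloma cell line at 5000 cells per well; test concentration not given here.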 The conditions noted are these: higher = more signal.
Experiment [10] deals with E3 ubiquitin-protein ligase XIAP (Homo sapiens) (UniProt P98170). Put plainly: XIAP binders, primary screen, biophysical, small-molecule microarray, fluorescence 635 nm (AID 1181).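 Note: score merges 667 nm emission and signal to noise over triplicate slides.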 The note with it: small-molecule microarray binding, higher = more signal.
E3 ubiquitin-protein ligase XIAP (Homo sapiens), sequence (P98170 whole entry, looked up): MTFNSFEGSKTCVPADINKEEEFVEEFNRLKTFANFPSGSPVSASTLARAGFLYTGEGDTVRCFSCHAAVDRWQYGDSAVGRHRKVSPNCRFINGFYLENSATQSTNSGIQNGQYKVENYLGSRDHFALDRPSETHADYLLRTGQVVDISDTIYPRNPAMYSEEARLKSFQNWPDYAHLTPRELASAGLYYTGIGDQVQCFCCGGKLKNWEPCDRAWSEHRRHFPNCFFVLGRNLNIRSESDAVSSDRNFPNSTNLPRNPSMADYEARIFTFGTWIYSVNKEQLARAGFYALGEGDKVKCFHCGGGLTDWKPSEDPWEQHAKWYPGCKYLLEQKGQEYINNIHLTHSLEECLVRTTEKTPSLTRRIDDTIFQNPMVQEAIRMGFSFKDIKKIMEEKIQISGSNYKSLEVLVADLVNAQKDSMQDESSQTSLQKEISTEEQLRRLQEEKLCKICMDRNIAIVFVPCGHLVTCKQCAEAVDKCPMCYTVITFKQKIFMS

With `CN1C(=O)[C@@]2(Cc3ccccc3)N=C(c3ccc(OCCCO)cc3)O[C@H]2c2ccccc21`, the z-score in experiment [1] is -0.286; in [2], -6.2 (inactive); in [3] it was -2.4 (inactive); in experiment [5] it was 1.14 (inactive); in experiment [6] it was 0.202 (inactive); in [7] it was 0.432 (inactive). For the same molecule, the z-score in experiment [8] is 0.514 (inactive); in experiment [9], -1.99. The composite z-score in [4] was 0.271 (inactive); in experiment [10], 0.283.

`CC(C)[C@H]1NC(=O)[C@@]23C(=O)N[C@@H](Cc4ccccc4)C2[C@H](C)[C@@]2(C)O[C@H]2C3/C=C/C/C=C\CNC(=O)[C@H](Cc2ccccc2)NC1=O` (stereo not given in full): the z-score was -0.875 in [1]; -0.516 (inactive) in experiment [2]; -0.504 (inactive) in experiment [3]; -0.377 (inactive) in [5]; -0.472 (inactive) in experiment [6]; -0.0953 (inactive) in experiment [7]. In addition, the z-score was -1.2 (inactive) in experiment [8] and -1.26 in experiment [9]. Besides, the composite z-score was -0.141 (inactive) in experiment [4] and -0.288 in [10].

For the molecule `C=CCC(OC(C)=O)[C@@H]1[C@@H](N(Cc2cc3ccccc3o2)C(=O)c2ccc(-c3ccccc3)cc2)c2cc(OCCCO)ccc2N1C(=O)Cc1ccc(OC)cc1` (stereo not given in full), the z-score in [1] is -0.716; in experiment [2], 1.4 (inactive); in experiment [3], -0.133 (inactive); in experiment [5], 0.0672 (inactive); in experiment [6], 0.708 (inactive); in experiment [7], -0.384 (inactive). Also, the z-score in experiment [8] was -0.541 (inactive); in experiment [9], -0.209. The composite z-score was 0.0211 (inactive) in [4] and -0.0414 in [10].

Regarding `C=CCC(OC(C)=O)[C@@H]1[C@@H](N(Cc2ccc(-c3cccc(C(F)(F)F)c3)o2)C(=O)c2cccc3ccccc23)c2cc(OCCCO)ccc2N1C(=O)Cc1ccc(OC)cc1` (stereo not given in full), the z-score was 0.119 in experiment [1]; -1.8 (inactive) in [2]; 0.0814 (inactive) in [3]; -1.17 (inactive) in experiment [5]; -0.0592 (inactive) in [6]; 1.11 (inactive) in [7]. Moreover, the z-score is 0.721 (inactive) in experiment [8] and -0.189 in [9]. Also, the composite z-score is -0.349 (inactive) in experiment [4] and -0.102 in [10].

As for `CC(C)C(CO)N1C(=O)[C@@H]2[C@H]3C(=O)OCC=C[C@H]3OC23C=CCN(C(C)(C)C)C(=O)[C@@H]13` (stereo not given in full), the z-score is -0.341 in experiment [1]; 0.542 (inactive) in [2]; -0.763 (inactive) in experiment [3]; 0.137 (inactive) in experiment [5]; 1.18 (inactive) in [6]; -0.804 (inactive) in experiment [7]. In addition, the results for the z-score in experiment [8] and in [9] were -0.854 (inactive) and -0.941, respectively. The composite z-score in [4] was 0.648 (inactive); in experiment [10] it was -0.156.

`CC1CC/C=C\[C@H]2OC34C=CCN(CCN5CCOCC5)C(=O)[C@H]3N(C(C)CO)C(=O)[C@@H]4C2C(=O)O1` (stereo not given in full): the z-score in [1] was -0.0282; in [2] it was -0.348 (inactive); in experiment [3], -0.0757 (inactive); in experiment [5], -0.0711 (inactive); in experiment [6], 0.366 (inactive); in experiment [7], -0.0135 (inactive). For the same molecule, the z-score is 0.432 (inactive) in experiment [8] and -0.574 in experiment [9]. In addition, the values for the composite z-score in experiment [4] and in [10] were -1.44 (inactive) and -0.0807, respectively.

Turning to `NC(=O)N1C(=O)C2C(C1=O)C1C=C(CCCO)C2C(C2CC2)N1Cc1cccc(OC(F)(F)F)c1` (stereo not given), the z-score in experiment [1] is -0.807; in experiment [2], -1.33 (inactive); in [3], -0.217 (inactive); in experiment [5], -0.0585 (inactive); in experiment [6], -0.0011 (inactive); in experiment [7], -0.149 (inactive). In addition, the figures for the z-score in experiment [8] and in experiment [9] were -0.508 (inactive) and -0.762, respectively. Besides, the values for the composite z-score in experiment [4] and in experiment [10] were -1.26 (inactive) and 0.312, respectively.

Turning to `O=C1O[C@H](c2ccccc2)[C@H](c2ccccc2)N2[C@H]1[C@@H](C(=O)O)[C@]1(C(=O)Nc3ccc(C#CC4(O)CCCCCC4)cc31)[C@H]2c1ccc(O)cc1`, the z-score in [1] is 0.934; in [2], -1.83 (inactive); in experiment [3], 1.36 (inactive); in [5], 0.734 (inactive); in [6] it was -0.692 (inactive); in [7] it was 0.451 (inactive). The z-score in experiment [8] was -0.679 (inactive); in [9] it was -0.0544. The composite z-score is -3.2 (inactive) in experiment [4] and -0.248 in [10].

Regarding `O=C(N1CCOCC1)[C@@]1(CCS(=O)(=O)c2ccccc2)N=C(c2ccc(OCCCO)cc2)O[C@H]1c1ccccc1`, the z-score was -0.285 in experiment [1]; 1.24 (inactive) in experiment [2]; -0.986 (inactive) in [3]; 1.02 (inactive) in experiment [5]; 0.0235 (inactive) in experiment [6]; 0.0835 (inactive) in [7]. Further, the z-score in [8] was 0.0231 (inactive); in experiment [9], -1.09. Besides, the composite z-score in experiment [4] is 0.225 (inactive); in experiment [10] it was 0.3.

As for `CC(C)CNC(=O)[C@@]1(c2ccc([N+](=O)[O-])cc2)CC(=O)N(C2CCCCC2)[C@@H]1c1ccc(CO)cc1`, the z-score in experiment [1] is 0.0751; in experiment [2] it was -1.68 (inactive); in experiment [3], 1.17 (inactive); in [5], -0.301 (inactive); in [6], -0.377 (inactive); in experiment [7] it was 0.637 (inactive). In addition, the z-score was 0.0367 (inactive) in experiment [8] and 1.12 in experiment [9]. Also, the composite z-score in experiment [4] is -0.0682 (inactive); in experiment [10] it was 0.14.

Take `[N-]=[N+]=NCc1ccccc1[C@H]1OC(c2ccc(OCCCO)cc2)=N[C@@]1(Cc1ccccc1)C(=O)NCCN1CCOCC1`: the z-score was 0.292 in experiment [1]; -1.62 (inactive) in [2]; -0.206 (inactive) in experiment [3]; 1.26 (inactive) in [5]; -0.557 (inactive) in experiment [6]; 2.89 (inactive) in [7]. In addition, the figures for the z-score in experiment [8] and in [9] were 0.763 (inactive) and 0.16, respectively. In addition, the composite z-score was -0.905 (inactive) in [4] and 0.785 in [10].

As to `CN1C(=O)C2C(C1=O)C1C=C(CCCO)C2C(c2cccs2)N1Cc1cc2c(cc1Br)OCO2` (stereo not given), the z-score in experiment [1] is -0.0567; in experiment [2], -1.67 (inactive); in [3], -0.35 (inactive); in experiment [5], -0.131 (inactive); in experiment [6], 0.0034 (inactive); in [7] it was 0.19 (inactive). Besides, the z-score in [8] was -0.512 (inactive); in experiment [9], 0.0707. Also, the composite z-score in [4] was -0.539 (inactive); in experiment [10], 0.176.

`COCCOC(=O)N1C(=O)[C@@]2(c3ccccc31)[C@H](c1ccc(OCCO)cc1)N1[C@H](c3ccccc3)[C@H](c3ccccc3)OC(=O)[C@H]1[C@@H]2C(=O)N1CCCCCCC1`: the z-score is 1.11 in experiment [1]; 0.492 (inactive) in [2]; 0.441 (inactive) in experiment [3]; 1.84 (inactive) in experiment [5]; 2 (inactive) in experiment [6]; -0.965 (inactive) in experiment [7]. Also, the z-score was -0.618 (inactive) in experiment [8] and 1.04 in [9]. Also, the composite z-score in [4] is 0.132 (inactive); in [10] it was 2.64.
